Source: PubChem
MBNL1 CUG block – MBNL1-poly(CUG) RNA binding inhibition | Q9NR56 | TR-FRET MBNL1-His/biotin-(CUG)12 binding, 665/545 ratio | Potency, µM (series often up to 57.5 µM), actives largely listed as inhibitors | 280,000 tested, 0.036% active | AID 2675; active = well fitted inhibition curve with a large enough effect in the signal ratio, with a control signal flat, not every such curve was filed as active; inconclusive = small, poorly fitted or top-dose-only effect, or effect the other way, or a change in a side signal; inactive = no such curve, though single readings can be large or run the other way; the % refers to the signal ratio
Target sequence (Q9NR56 whole entry, looked up): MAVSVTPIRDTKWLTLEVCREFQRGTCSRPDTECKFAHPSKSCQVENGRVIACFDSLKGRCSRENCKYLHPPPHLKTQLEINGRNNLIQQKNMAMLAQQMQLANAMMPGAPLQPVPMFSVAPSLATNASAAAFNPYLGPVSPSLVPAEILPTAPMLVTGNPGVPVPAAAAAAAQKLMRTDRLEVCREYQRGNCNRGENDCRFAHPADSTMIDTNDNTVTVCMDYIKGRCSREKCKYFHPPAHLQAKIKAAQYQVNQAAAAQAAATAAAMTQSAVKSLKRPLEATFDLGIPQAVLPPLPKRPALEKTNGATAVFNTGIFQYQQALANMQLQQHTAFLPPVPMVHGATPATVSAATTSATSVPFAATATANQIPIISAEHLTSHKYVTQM
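TR-FRET readout: Ex 340 nm, 665/545 nm emission ratio, normalized to buffer-only (basal) and MBNL1-(CUG)12 controls. Complex of MBNL1-His with Biotin-(CUG)12, compounds 92 nM–58 uM, incubated 60 min at room temperature.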
Vif-A3F inh – Vif-A3F binding inhibition; HeLa A3F-eYFP + Vif (tagged APOBEC3F with the HIV-1 protein that degrades it), YFP fluorescence increase; Potency, µM (doses to about 46.1 µM); 390,000 tested, 0.2% active; AID 602313; also: nearly all actives have a fitted effect of over 65% in size
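HeLa cells stably expressing A3F-eYFP plus Vif, plated and incubated overnight at 37 deg C, then exposed to compounds overnight at 37 deg C. Blocked degradation read as raised yellow fluorescence (Ex 488/Em 500-530).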
BCR signal inh – chronic active BCR signaling inhibition. 340,000 tested, 0.05% active. Potency, µM (top dose mostly 46.1 µM), actives largely listed as inhibitors. ABC-DLBCL IkBa-CBG/CBR reporter, luminescence ratio, 4 h; active = well fitted inhibition curve with a large enough effect in the signal ratio, with a control signal flat, not every such curve was filed as active; inconclusive = small, poorly fitted or top-dose-only effect, or effect the other way, or a change in a side signal; the % refers to the signal ratio
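Compounds up to 46 uM were incubated four hours with TMD8 cells whose green CBG68 luciferase is fused to IkappaBalpha; red CBR luminescence normalised the signal, and concentration-effect curves were fitted to fusion, red and ratio data.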
TCR activator – activators of T cell receptors | Potency, µM (titrated, usually from 9.22 µM), usual class: activators | primary human leukocytes, anti-CD3, IL-2 HTRF, 48 h | 330,000 tested, under 10 active
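HTRF read-out of IL-2 secretion: europium cryptate donor excited at 320nm, d2 acceptor emission at 665nm. Cells were primary human leukocytes incubated 48 hr with compounds and a-CD3 beads, supplying TCR signal only.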
uPA surface inh – inhibitors of cell surface uPA generation; cell surface uPA generation assay, qHTS; Potency, µM (highest dose often 38.3 µM), actives largely listed as inhibitors; 330,000 tested, 0.31% active; AID 540303; active = well fitted inhibition curve with a large enough effect; inconclusive = small, poorly fitted or top-dose-only effect; inactive = no such curve, though single readings can be large or run the other way; tested in mouse RAW 264.7 cells; also: nearly all actives have a fitted effect of over 55% in size
Vif-APOBEC3G blk – Vif-A3G binding inhibition; 410,000 tested, 0.076% active; HeLa A3G-eYFP + Vif (tagged APOBEC3G with the HIV-1 protein that degrades it), YFP fluorescence, overnight; Potency, µM (doses to about 46.1 µM), actives largely listed as inhibitors; AID 602310; also: nearly all actives have a fitted effect of over 60% in size
Target sequence (Q9HC16 whole entry, looked up): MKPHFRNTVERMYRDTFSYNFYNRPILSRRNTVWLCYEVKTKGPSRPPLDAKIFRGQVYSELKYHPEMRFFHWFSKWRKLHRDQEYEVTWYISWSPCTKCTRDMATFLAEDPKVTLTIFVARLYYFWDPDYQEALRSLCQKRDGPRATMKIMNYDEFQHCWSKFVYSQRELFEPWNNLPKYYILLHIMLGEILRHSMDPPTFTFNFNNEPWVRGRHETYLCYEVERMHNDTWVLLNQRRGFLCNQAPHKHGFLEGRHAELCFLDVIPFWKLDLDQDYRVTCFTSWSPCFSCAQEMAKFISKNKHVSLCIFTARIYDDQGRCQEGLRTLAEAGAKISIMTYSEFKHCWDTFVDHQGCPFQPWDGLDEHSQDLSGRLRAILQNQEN
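HeLa cells stably expressing Vif and C-terminally eYFP-tagged A3G, seeded overnight at 37 deg C, then exposed to compound by pintool overnight at 37 deg C. Rise in yellow fluorescence (Ex 488/Em 500-530, Acumen) marks blocked Vif-driven A3G degradation.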
Hits are given with their value. This is a sample that favours compounds with a hit; in the whole collection about 0.54% have one here. Unless noted, calls follow the shape of the dose curve; as a rule, active = well fitted curve in the direction sought with a large enough effect; inconclusive = small, poorly fitted or top-dose-only effect, or another doubt; inactive = no such curve, though single readings can be large; an effect the other way counts as inactive or inconclusive.

Results for CCCN(C)CCCOc1cc2nc(N3CCCN(C)CC3)nc(NC3CCN(C)CC3)c2cc1OC ?
Vif-APOBEC3G blk: inactive

What do the screens show for `O=C(O)c1ccccc1-c1ccc(/C=C2\SC(=O)N(c3ccccc3)C2=O)o1`?
MBNL1 CUG block: inactive; Vif-A3F inh: inactive; BCR signal inh: inactive; uPA surface inh: inactive; Vif-APOBEC3G blk: inactive

Results for CN1CCN(C(c2ccccn2)c2cc(Cl)c3cccnc3c2O)CC1 (stereo not given) ?
MBNL1 CUG block: inactive; Vif-A3F inh: inactive; BCR signal inh: 7.08µM; TCR activator: inactive; uPA surface inh: inconclusive; Vif-APOBEC3G blk: inactive

Results for Cc1ccc2oc(C(F)(F)C(F)F)cc(=O)c2c1 ?
MBNL1 CUG block: inactive; Vif-A3F inh: inactive; BCR signal inh: inconclusive; TCR activator: inactive; uPA surface inh: inactive; Vif-APOBEC3G blk: inactive

What do the screens show for `Cc1oc(-c2ccc(Cl)cc2)nc1CN1CCC(C(=O)NCCCN2CCOCC2)CC1`?
MBNL1 CUG block: inactive; Vif-A3F inh: inactive; BCR signal inh: inconclusive; TCR activator: inactive; Vif-APOBEC3G blk: inactive

What do the screens show for `CCN1CCc2c(sc(-n3cccc3)c2C(C)NC(=O)Nc2ccc(C(=O)OC)cc2)C1` (stereo not given)?
Vif-A3F inh: 22.4µM; Vif-APOBEC3G blk: inconclusive

Results for COc1ccc(/C=N/N(C)C2=NS(=O)(=O)c3ccccc32)cc1 ?
MBNL1 CUG block: inactive; Vif-A3F inh: inactive; BCR signal inh: inactive; TCR activator: inactive; uPA surface inh: inactive; Vif-APOBEC3G blk: inactive

What do the screens show for `CN(C)c1ccc(/C=C2\SC(=S)N(Nc3ncc(C(F)(F)F)cc3Cl)C2=O)cc1`?
MBNL1 CUG block: inactive; Vif-A3F inh: 10µM; BCR signal inh: inactive; TCR activator: inactive; Vif-APOBEC3G blk: inconclusive

How did O=C(CSc1nnc(NC(=O)c2ccccc2F)s1)NCC1CCCO1 (stereo not given) do in these assays?
MBNL1 CUG block: inactive; Vif-A3F inh: inactive; BCR signal inh: inactive; TCR activator: inactive; uPA surface inh: 6.31µM; Vif-APOBEC3G blk: inactive

What do the screens show for `COC(=O)c1ccc(NC(=O)c2nc(S(=O)(=O)Cc3ccccc3F)ncc2Cl)cc1`?
Vif-APOBEC3G blk: inactive

What do the screens show for `Cc1csc(C)[n+]1CCC1CCCCC1`?
Vif-APOBEC3G blk: inactive

What do the screens show for `C(=C1c2ccccc2Oc2ccccc21)c1ccccc1`?
Vif-APOBEC3G blk: inactive

What do the screens show for `N#Cc1cc2ccccc2nc1SCC(=O)Nc1ccccc1N1CCOCC1`?
MBNL1 CUG block: inactive; Vif-A3F inh: 25µM; BCR signal inh: inactive; TCR activator: inactive; uPA surface inh: inactive; Vif-APOBEC3G blk: inconclusive

What do the screens show for `COc1ccc2c(c1)C1OCCC1C(c1ccco1)N2` (stereo not given)?
Vif-A3F inh: inactive; TCR activator: inactive; uPA surface inh: 2.51µM; Vif-APOBEC3G blk: inactive

What do the screens show for `O=c1cc(-c2ccccc2)[nH]c2ccccc12`?
MBNL1 CUG block: inactive; Vif-A3F inh: inactive; BCR signal inh: 11µM; TCR activator: inactive; uPA surface inh: inactive; Vif-APOBEC3G blk: inconclusive

How did O=C(c1ccc(Cl)c(S(=O)(=O)N2CCOCC2)c1)N(Cc1ccco1)Cc1cccs1 do in these assays?
Vif-A3F inh: inactive; BCR signal inh: inactive; TCR activator: inactive; uPA surface inh: 1.12µM; Vif-APOBEC3G blk: inactive

Results for O=C/C(=C\Nc1ccccn1)c1nc2ccccc2o1 ?
MBNL1 CUG block: inactive; Vif-A3F inh: 28.2µM; BCR signal inh: inactive; TCR activator: inactive; Vif-APOBEC3G blk: inconclusive

What do the screens show for `COc1ccc(-c2n[nH]c3c2CN(C(=O)c2ccc(OC)c(OC)c2)CC3)cc1`?
MBNL1 CUG block: inactive; Vif-A3F inh: inactive; BCR signal inh: inconclusive; TCR activator: inactive; uPA surface inh: 3.2µM; Vif-APOBEC3G blk: inconclusive

What do the screens show for `CCOc1cc(/C=N/NC(=O)c2ccccc2-n2cccc2)ccc1O`?
Vif-A3F inh: inactive; BCR signal inh: inconclusive; TCR activator: inactive; uPA surface inh: 11µM; Vif-APOBEC3G blk: inconclusive

What do the screens show for `COc1ccc(Nc2cc3n(c(=O)n2)CCc2cc(OC)c(OC)cc2-3)c(C)c1`?
MBNL1 CUG block: inactive; Vif-A3F inh: inactive; BCR signal inh: 17.8µM; TCR activator: inactive; uPA surface inh: inactive; Vif-APOBEC3G blk: inactive

Results for CCOC(=O)c1ccc(NC(=O)CSc2nc(-c3cccs3)cc(C(F)(F)F)c2C#N)cc1 ?
Vif-A3F inh: 4µM; Vif-APOBEC3G blk: inconclusive

Results for COc1cc(-c2noc(C)c2C#CCCN2C(=O)c3ccccc3C2=O)cc(OC)c1OC ?
Vif-APOBEC3G blk: inactive

Results for CN(C)c1ccc(C(=O)Oc2cc(O/N=[N+](\[O-])N(C)C)c([N+](=O)[O-])cc2[N+](=O)[O-])cc1 ?
Vif-APOBEC3G blk: inactive

How did COc1ccc2[nH]c3c(c2c1)CCNC3C1CC=C(C)CC1 (stereo not given) do in these assays?
MBNL1 CUG block: inactive; Vif-A3F inh: inactive; BCR signal inh: inconclusive; TCR activator: inactive; uPA surface inh: 2.82µM; Vif-APOBEC3G blk: inconclusive

Results for COc1cccc(/C(O)=C/c2nc3ccc(C(=O)NCCc4ccc(Cl)cc4)cc3[nH]c2=O)c1 ?
MBNL1 CUG block: inactive; Vif-A3F inh: 5µM; BCR signal inh: inconclusive; TCR activator: inactive; uPA surface inh: inactive; Vif-APOBEC3G blk: inconclusive

How did CCn1nnnc1Sc1nc(C)nc2scc(-c3ccccc3)c12 do in these assays?
Vif-APOBEC3G blk: inactive

Results for CN(C)c1ccc(/C=C2\Cc3ccccc3C2=O)cc1 ?
Vif-APOBEC3G blk: 3.2µM

Results for Cc1ccc(-n2c(C)cc(C(=O)COC(=O)c3ccc[nH]c3=O)c2C)cc1C ?
MBNL1 CUG block: inactive; Vif-A3F inh: inactive; BCR signal inh: inactive; TCR activator: inactive; uPA surface inh: inactive; Vif-APOBEC3G blk: inactive

Results for Cc1c(Cc2ccccc2)sc(/N=C/c2c(O)ccc3ccccc23)c1C(N)=O ?
Vif-A3F inh: 8.9µM; BCR signal inh: inactive; TCR activator: inactive; uPA surface inh: inactive; Vif-APOBEC3G blk: inactive

How did C[n+]1cc(C(=O)N2CCCCC2)ccc1/C=C/c1c[nH]c2ccccc12 do in these assays?
MBNL1 CUG block: inconclusive; Vif-A3F inh: inconclusive; BCR signal inh: inactive; TCR activator: inactive; uPA surface inh: inactive; Vif-APOBEC3G blk: 11µM

Results for Cn1nnnc1Sc1ncnc2scc(-c3ccc(-c4ccccc4)cc3)c12 ?
Vif-A3F inh: inactive; BCR signal inh: inconclusive; TCR activator: inactive; uPA surface inh: 2µM; Vif-APOBEC3G blk: inconclusive

Results for Cc1cnc2ccc3ccccc3c2c1C ?
Vif-APOBEC3G blk: inactive
